# Results filed as inconclusive are left out. Active and inactive are the calls of the source. The calls were made as follows, unless noted: active = hit-call score of the fitted dose curve at least 0.9, where 1 is the maximum; inconclusive = response in the unintended direction; inactive = score below 0.9.
# How the values were obtained:
# [1] = CCTE_Mundy_HCI_iCellGluta_NOG_NeuriteLength: CCTE's Neurite Outgrowth Assay in iCellGluta cells for Neurite Length, Mundy Lab (AID 2284318)
# How it was run: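 Automated high-content imaging of betaIII-tubulin (Alexa Fluor-488) and Hoechst-stained cells gave neurite length, normalized to the DMSO baseline.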
# TTR (gene 7276) = test: CCTE_GLTED_hTTR_0.5uM: CCTE's human Transthyretin (hTTR) Inhibition Assay, with 0.5uM TTR, Great Lakes Toxicology and Ecology Division (GLTED) Lab (AID 2284320; active = hit-call score of the fitted dose curve at least 0.9, where 1 is the maximum; inactive = score below 0.9)
# How it was run: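 Probe (ANSA) displacement from 0.5 uM human transthyretin was followed by fluorescence (ex 380, em 475) after a 2 h incubation with chemical. Activity was scored as signal loss and fitted positively relative to DMSO.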
# [2] = CCTE_Mundy_HCI_iCellGluta_NOG_NeuronCount: CCTE's Neurite Outgrowth Assay in iCellGluta cells for Neuron Count, Mundy Lab (AID 2284340);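 also: cells fixed about 48 h after compound addition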
# How it was run: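 Neuron count read by automated high-content imaging of Hoechst 33342 and betaIII-tubulin/Alexa Fluor-488 labelling in human iPSC glutamatergic neurons. Activity fitted relative to DMSO.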
# [3] = CCTE_Mundy_HCI_iCellGluta_NOG_NeuriteCount: CCTE's Neurite Outgrowth Assay in iCellGluta cells for Neurite Count, Mundy Lab (AID 2284342);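 also: chemical exposure about 48 hours starting 2 hours after plating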
# [4] = Tanguay_ZF_120hpf_MO24: Oregon State University Tanguay Lab 24 Hour Post-fertilization zebrafish Assay for Mortality (AID 2284389; active = hit-call score of the fitted dose curve at least 0.9, where 1 is the maximum; inactive = score below 0.9)
# How it was run: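 Embryo death at 24 hpf was recorded as present or absent in Tropical 5D zebrafish, dechorionated at 4 hpf and dosed statically from 6 hpf (28C, 0.64% DMSO); 5 uM trimethyltin chloride served as positive control.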
# [5] = Tanguay_ZF_120hpf_CRAN: Oregon State University Tanguay Lab 120 Hour Post-fertilization zebrafish Assay for Craniofacial Malformation (AID 2284397; active = hit-call score of the fitted dose curve at least 0.9, where 1 is the maximum; inactive = score below 0.9)
# How it was run: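 Scoring of craniofacial malformation as a binary endpoint was done at 120 hpf by brightfield microscopy and was not done in dead embryos. Exposure was static, starting at 6 hpf, in dechorionated wild-type embryos held singly at 28C with 0.64% DMSO final.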
# [6] = Tanguay_ZF_120hpf_AXIS: Oregon State University Tanguay Lab 120 Hour Post-fertilization zebrafish Assay for Axial Malformation (AID 2284398; active = hit-call score of the fitted dose curve at least 0.9, where 1 is the maximum; inactive = score below 0.9)
# How it was run: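 Scoring was binary (present or absent) for body-axis defects, judged by brightfield imaging at 120 hpf in surviving larvae. Exposure was static at 28C from 6 hpf in chorion-free 5D wild-type embryos, with 0.64% DMSO vehicle.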
# IYD (gene 389434) = test: CCTE_GLTED_hIYD: CCTE's human Iodotyrosine Deiodinase (xIYD) Inhibition Assay, Great Lakes Toxicology and Ecology Division (GLTED) Lab (AID 2284317);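 also: cell-free human IYD enzyme made in baculovirus insect cells; iodide freed from monoiodotyrosine measured by cerium arsenite color change at 420 nm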
# How it was run: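 In the IYD assay, iodide released from MIT by insect-cell-expressed human enzyme was quantified after 3 h via Sandell-Kolthoff rate at 420 nm, with plate-wise normalization to MNT and solvent controls.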
# [7] = CCTE_Deisenroth_5AR_NBTE_donor: CCTE's 5alpha-reductase NanoBRET Target Engagement Assay […], Deisenroth Lab (AID 2284319; active = hit-call score of the fitted dose curve at least 0.9, where 1 is the maximum; inactive = score below 0.9); settings: actives raise or lower the signal
# How it was run: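 SRD5A2-NanoLuc, HEK293T, 20 h expression. Chemical 10 nM - 29.9 uM, 8 conc, duplicate; 3 h preincubation + 2 h testosterone tracer. Nano-Glo substrate plus extracellular NanoLuc inhibitor; donor lum 460 nm. DMSO baseline, bidirectional fit.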
# [8] = CCTE_Deisenroth_5AR_NBTE_acceptor: CCTE's 5alpha-reductase NanoBRET Target Engagement Assay - Autofluorescence Screen, Deisenroth Lab (AID 2284321; active = hit-call score of the fitted dose curve at least 0.9, where 1 is the maximum; inactive = score below 0.9;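 also: compound fluorescence in the acceptor channel under 460 nm excitation flags autofluorescence artifacts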); settings: actives raise or lower the signal
# How it was run: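 Acceptor-channel fluorescence flags artifacts, with excitation fixed at 460 nm. Nominal 100 uM chemical samples were read in triplicate runs, and signal changes were fitted in both directions relative to DMSO.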
# SRD5A2 (gene 6716) = test: CCTE_Deisenroth_5AR_NBTE_ratio: CCTE's 5alpha-reductase NanoBRET Target Engagement Assay - Ratio, Deisenroth Lab (AID 2284322; active = hit-call score of the fitted dose curve at least 0.9, where 1 is the maximum; inactive = score below 0.9); settings: actives raise or lower the signal
# How it was run: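 HEK293T cells transiently expressing an SRD5A2-NanoLuc fusion (20 h post-transfection) were exposed to test chemical (10 nM - 29.9 uM, 8 points) for 3 h, then testosterone tracer for a further 2 h. Acceptor/donor BRET ratio was fitted bidirectionally against DMSO baseline.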
# SERPINA7 (gene 6906) = test: CCTE_GLTED_hTBG: CCTE's human Thyroxine-binding Globulin (TBG) Inhibition Assay, Great Lakes Toxicology and Ecology Division (GLTED) Lab (AID 2284343);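 also: active chemicals lower fluorescence versus DMSO baseline by displacing probe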
# How it was run: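 Cell-free displacement of the fluorescent probe ANSA from human thyroxine-binding globulin after 2 h exposure. Read-out at ex 380/em 475 nm; DMSO baseline.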
# [9] = Tanguay_ZF_120hpf_DP24: Oregon State University Tanguay Lab 24 Hour Post-fertilization zebrafish Assay for Delayed Development (AID 2284390; active = hit-call score of the fitted dose curve at least 0.9, where 1 is the maximum; inactive = score below 0.9)
# How it was run: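 Scored at 24 hpf as a binary present/absent call of delayed development by brightfield, with dead embryos not assessed. Embryos (5D wild type, chorion removed with pronase at 4 hpf) dosed statically from 6 hpf at 28 C in 0.64% DMSO.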
# [10] = IUF_NPC4_neurite_area_120hr: Leibniz Research Institute for Environmental Medicine (IUF) 120-hour Neuronal Morphology Assay for Neurite Area (NPC4) (AID 2284305)
# How it was run: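 Endpoint at 120 h: automated imaging of TUBB3/Hoechst-stained differentiating human neural progenitor spheres, neurite area per neuron from skeletonization. DMSO solvent control, not above 0.1%, set the baseline; medium was half-replaced on day 3.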
# [11] = IUF_NPC2-5_cytotoxicity_72hr: Cytotoxicity Assessment at 72 hours in the Leibniz Research Institute for Environmental Medicine (IUF) Neural Progenitor Cell Migration and Differentiation Assay for Cytotoxicity (NPC2-5) (AID 2284306);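 also: LDH release into supernatant measured by resorufin fluorescence marking membrane damage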
# How it was run: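 Primary human neural progenitor spheres migrate and differentiate on laminin. Compound is present from the start of differentiation, with DMSO kept at or below 0.1%. At 72 h, supernatant LDH is quantified fluorometrically, with values fitted in the positive direction.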
# [12] = IUF_NPC2-5_cytotoxicity_120hr: Cytotoxicity Assessment at 120 hours in the Leibniz Research Institute for Environmental Medicine (IUF) Neural Progenitor Cell Migration and Differentiation Assay (NPC2-5) (AID 2284307)
# How it was run: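 Membrane-integrity loss measured as LDH activity in medium supernatant via resazurin-to-resorufin fluorescence after 120 h exposure. hNPC spheres from GW 16-19 fetal cortex differentiated on poly-D-lysine/laminin, 37C, medium half-refreshed day 3; seven concentrations, DMSO max 0.1%.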
# [13] = IUF_NPC2-5_cell_number_120hr: Cell Number Assessment at 120 hours in the Leibniz Research Institute for Environmental Medicine (IUF) Neural Progenitor Cell Migration and Differentiation Assay (NPC2-5) (AID 2284308; active = hit-call score of the fitted dose curve at least 0.9, where 1 is the maximum; inactive = score below 0.9;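 also: count of Hoechst-stained nuclei in migration zone around plated human neural progenitor spheres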)
# How it was run: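 Counting of all Hoechst-stained nuclei in the migration area at 120 h, versus DMSO control. Primary hNPC spheres differentiated on poly-D-lysine/laminin in N2 medium at 37C, dosed from day 0 (7 concentrations, DMSO ≤0.1%), half-refed day 3.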
# [14] = IUF_NPC2-5_viability_120hr: Viability Assessment at 120 hours in the Leibniz Research Institute for Environmental Medicine (IUF) Neural Progenitor Cell Migration and Differentiation Assay (NPC2-5) (AID 2284312; active = hit-call score of the fitted dose curve at least 0.9, where 1 is the maximum; inactive = score below 0.9)
# How it was run: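 Human fetal (GW 16-19) neural progenitor spheres of 0.3 mm were plated on poly-D-lysine/laminin in N2 differentiation medium and exposed from day 0 for 120 h, with half-medium refresh at day 3. Viability was read as alamar blue resazurin-to-resorufin fluorescence against DMSO.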
# [15] = TAMU_PeakParms_SingleDonor1434_Asystole: Texas A&M University (TAMU) 1.5-hr Human Induced Pluripotent Stem Cell (iPSC)-derived Cardiomyocytes Calcium (Ca+2) Flux Assay for Cardiotoxicity: Asystole (quiescence of beating) (AID 2284328)
# How it was run: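 Human iPSC-derived cardiomyocytes (donor 1434) were exposed to 0.2, 1, 10 and 100 uM compound in 0.5% DMSO for 90 min at 37C. Ca2+-dye fluorescence gave average peak frequency; POD is EC95, a 95% beat-rate drop versus DMSO.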
# [16] = IUF_NPC1_cytotoxicity_72hr: Cytotoxicity Assessment at 72 hours in the Leibniz Research Institute for Environmental Medicine (IUF) Neural Progenitor Cell Proliferation Assay (NPC1) (AID 2284332);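 also: rising LDH signal means more cytotoxicity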
# How it was run: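 Cytotoxicity by LDH membrane-integrity assay on medium supernatants, fluorescence via resazurin reduction, after 3-day single exposure of primary hNPC spheres at 37C, pH 7.2-7.6 with growth factors. Fitted upward against baseline.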
smiles,measurement,setting,value
O=C(O)C(F)(F)C(F)(F)C(F)(F)F,outcome,[1],inactive
same,AC50,TTR (gene 7276),31.9 µM (active)
same,outcome,[2],inactive
same,outcome,[3],inactive
same,outcome,[4],inactive
same,outcome,[5],inactive
same,outcome,[6],inactive
O=C(CC(=O)C(F)(F)C(F)(F)F)C(F)(F)F,outcome,[1],inactive
same,AC50,TTR (gene 7276),3 µM (active)
same,outcome,[2],inactive
same,outcome,[3],inactive
same,outcome,[4],inactive
same,outcome,[5],inactive
same,outcome,[6],inactive
C=C(C)C(=O)OCC(F)(F)C(F)(F)C(F)(F)F,outcome,[1],inactive
same,outcome,[2],inactive
same,outcome,[3],inactive
same,outcome,[4],inactive
same,outcome,[5],inactive
same,outcome,[6],inactive
FC(F)(F)C(F)(F)C(F)(F)CI,outcome,[1],inactive
same,outcome,[2],inactive
same,outcome,[3],inactive
same,outcome,[4],inactive
same,outcome,[5],inactive
same,outcome,[6],inactive
CC(Cc1ccc(O)c(O)c1)C(C)Cc1ccc(O)c(O)c1 (stereo unspecified),outcome,IYD (gene 389434),inactive
same,AC50,[7],64.7 µM (active)
same,AC50,[8],50 µM (active)
same,AC50,SRD5A2 (gene 6716),93.7 µM (active)
same,AC50,SERPINA7 (gene 6906),7.96 µM (active)
FC(F)(F)C(F)(F)C(F)(F)C(F)(F)CCI,outcome,[1],inactive
same,AC50,TTR (gene 7276),75 µM (active)
same,outcome,[2],inactive
same,outcome,[3],inactive
same,AC50,SERPINA7 (gene 6906),46.7 µM (active)
same,outcome,[4],inactive
same,outcome,[9],inactive
same,outcome,[5],inactive
same,outcome,[6],inactive
CCCCC(CC)COP(=O)(O)OCC(CC)CCCC (stereo unspecified),AC50,IYD (gene 389434),100 µM (active)
same,AC50,SERPINA7 (gene 6906),2.42 µM (active)
FC(F)(I)C(F)(F)C(F)(F)C(F)(F)I,AC50,TTR (gene 7276),3.74 µM (active)
O=S(=O)(O)C(F)(F)C(F)(F)C(F)(F)C(F)(F)C(F)(F)C(F)(F)C(F)(F)F,AC50,IYD (gene 389434),100 µM (active)
same,AC50,TTR (gene 7276),0.0773 µM (active)
same,outcome,[4],inactive
same,AC50,[5],33.4 µM (active)
same,AC50,[6],49.5 µM (active)
OCC(F)(F)C(F)(F)C(F)(F)F,outcome,[1],inactive
same,outcome,[2],inactive
same,outcome,[3],inactive
same,outcome,[4],inactive
same,outcome,[5],inactive
same,outcome,[6],inactive
OCC(F)(F)C(F)(F)C(F)(F)C(F)F,outcome,[1],inactive
same,outcome,[2],inactive
same,outcome,[3],inactive
same,outcome,[4],inactive
same,outcome,[5],inactive
same,outcome,[6],inactive
FC(F)(F)C(F)(F)C(F)(F)C(F)(F)C(F)(F)C(F)(F)CC1CO1 (stereo unspecified),outcome,[1],inactive
same,outcome,[2],inactive
same,outcome,[3],inactive
same,outcome,[4],inactive
same,outcome,[5],inactive
same,outcome,[6],inactive
FC(F)(F)C(F)(F)C(F)(F)C(F)(F)C(F)(F)C(F)(F)C(F)(F)C(F)(F)CCS,outcome,[1],inactive
same,AC50,[2],5 µM (active)
same,outcome,[3],inactive
same,outcome,[4],inactive
same,outcome,[5],inactive
same,outcome,[6],inactive
O=C(O)C(F)(F)C(F)(F)C(F)(F)C(F)(F)C(F)(F)C(F)(F)C(F)(F)C(F)(F)C(F)(F)C(F)F,AC50,IYD (gene 389434),73.5 µM (active)
same,AC50,TTR (gene 7276),1.03 µM (active)
same,outcome,[4],inactive
same,outcome,[5],inactive
same,outcome,[6],inactive
OC[C@@H](O)[C@@H](O)[C@H](O)[C@@H](O)CO,outcome,[10],inactive
same,outcome,[11],inactive
same,outcome,[12],inactive
same,outcome,[13],inactive
same,outcome,[14],inactive
same,outcome,[15],inactive
same,outcome,[16],inactive
O=C(O)C(F)(F)C(F)(F)OC(F)(F)F,outcome,[1],inactive
same,AC50,TTR (gene 7276),31.7 µM (active)
same,outcome,[2],inactive
same,outcome,[3],inactive
same,outcome,[4],inactive
same,outcome,[5],inactive
same,outcome,[6],inactive
CC(CCl)OP(=O)(OC(C)CCl)OC(C)CCl (stereo unspecified),outcome,[10],inactive
same,outcome,[11],inactive
same,outcome,[12],inactive
same,outcome,[13],inactive
same,outcome,[14],inactive
same,outcome,[1],inactive
same,outcome,[16],inactive
same,outcome,[2],inactive
same,outcome,[3],inactive
O=P(O)(O)OCCC(F)(F)C(F)(F)C(F)(F)C(F)(F)C(F)(F)C(F)(F)F,outcome,[1],inactive
same,outcome,[2],inactive
same,outcome,[3],inactive
same,outcome,[4],inactive
same,outcome,[5],inactive
same,outcome,[6],inactive

# — PubChem BioAssay (EPA / NIEHS)
